Compound activity deposited in PubChem by National Center for Advancing Translational Sciences (NCATS).
S-ASM inh: inhibitors of human secretory acid sphingomyelinase; placental ASM, HMU-PC fluorogenic substrate, 60 min; AID 504937; Potency, µM (doses to about 57.5 µM), inactives show top-dose activity change, negative = inhibition, actives largely listed as inhibitors; P17405; 0.006% of 340,000 active; note: potency is the fitted concentration of half-maximal effect
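Fluorogenic HMU-PC substrate (9 uM final) is turned over by placental ASM in 60 min at 37 C after a 10 min compound preincubation. Reaction ended by alkaline stop (pH 10), with fluorescence read at 386/447 nm.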
BRCA1 expr act: activators of BRCA1 expression; AID 624202; Potency, µM (series often up to 46.1 µM), inactives show at the top dose activation, hits mostly activators; 1.1% of 380,000 active; MCF7-BRCA1-FFLuc reporter, luminescence, 48 h; response scale: scaled: vehicle 0%, 10 µM genistein 100%; note: potency is the fitted concentration of half-maximal effect; nearly all actives have a fitted effect of over 80% in size
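Luminescence from a BRCA1-driven firefly luciferase in MCF7 cells was the read-out, taken 15 min after substrate addition following 48 h compound exposure at 37 °C. Data were normalized to a 10 microM genistein control and DMSO vehicle.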
TSHR antag: blocks TSH signaling through the human TSH receptor | activity change, negative = inhibition, % at 11.5 µM | TSHR-expressing cells, TSH-stimulated cAMP HTRF, 2 h; hits give low values | AID 504810 | 0.2% of 330,000 active;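 active = activity change below a set negative limit, meaning inhibition stronger than a set level, cut at about -70% in these data; inconclusive = activity change between two set negative limits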; note: % is set by controls: 0 for no effect and ±100 for the full control effect
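Antagonism was scored as loss of TSH-driven cAMP in TSHR cells, stimulated with 4nM TSH (EC80) for 2 hours at 37 deg C and detected by homogeneous HTRF competition immunoassay.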
Anesthetic bind: candidate novel general anesthetic via apoferritin binding | apoferritin/1-aminoanthracene competitive binding, fluorescence | 0.074% of 350,000 active | Potency, µM (highest dose often 77.5 µM), without a hit: at the highest dose activity change, negative = displacement, hits mostly inhibitors | P02791; note: potency is the fitted concentration of half-maximal effect; % is set by controls: 0 for no effect and ±100 for the full control effect; nearly all actives have a fitted effect of over 20% in size
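Apoferritin-based anesthetic binding model; compound displacement of fluorescent 1-AMA measured as endpoint fluorescence after 10 minutes at room temperature, scaled to free-ligand and complex controls.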
TSG101-PTAP inh: blocks PTAP/TSG101 interaction to inhibit HIV-1 budding. Fluorescence polarization, FITC-PTAP peptide / Tsg101 binding. Potency, µM (titrated, usually from 115 µM), without a hit: at the top dose activity change, negative = inhibition, hits mostly inhibitors. 340,000 tested, under 10 active. AID 493005; active = well fitted inhibition curve with a large enough effect in the main read-out, with a control signal flat, not every such curve was filed as active; inconclusive = small, poorly fitted or top-dose-only effect, or effect the other way, or a change in a side signal; inactive = no such curve, though single readings can be large or run the other way; note: potency is the fitted concentration of half-maximal effect; % of control where 0% means no effect
Target sequence (Q99816 whole entry, looked up): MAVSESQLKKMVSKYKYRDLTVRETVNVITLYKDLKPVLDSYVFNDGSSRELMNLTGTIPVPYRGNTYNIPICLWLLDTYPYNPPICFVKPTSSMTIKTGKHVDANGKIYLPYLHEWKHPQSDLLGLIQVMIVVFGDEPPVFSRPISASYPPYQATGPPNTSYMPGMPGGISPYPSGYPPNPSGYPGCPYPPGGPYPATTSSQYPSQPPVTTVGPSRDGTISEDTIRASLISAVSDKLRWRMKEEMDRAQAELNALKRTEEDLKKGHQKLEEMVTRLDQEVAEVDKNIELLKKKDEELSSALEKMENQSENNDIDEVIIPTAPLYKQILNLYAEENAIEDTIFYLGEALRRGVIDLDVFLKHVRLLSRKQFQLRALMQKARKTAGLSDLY
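Fluorescence polarization binding of Tsg101 binding domain (10 uM final) to FITC-labeled PTAP peptide (50 nM final) in HEPES pH 7.5 buffer with NaCl, Tween 20, EDTA, TCEP. Compounds added before peptide; binding 20 min at RT.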
The depositor's hits bear a star. Compounds with a hit are over-represented: about 1.2% of the library has one in this group of screens. Unless noted, calls come from the whole dose curve; as a rule, active = well fitted curve in the direction sought with a large enough effect; inconclusive = small, poorly fitted or top-dose-only effect, or another doubt; inactive = no such curve, though single readings can be large; an effect the other way counts as inactive or inconclusive.

COc1ccc(-c2cc3nc4ccccc4n3c(N)c2C#N)cc1 was read as S-ASM inh inactive, BRCA1 expr act 4µM*, TSHR antag -13, Anesthetic bind 37% and TSG101-PTAP inh -3%.
For O=C(Nc1ccc(Cl)cn1)c1cc2c(s1)-c1ccccc1OC2 the results were S-ASM inh inactive, BRCA1 expr act 5.6µM*, TSHR antag 1, Anesthetic bind 0% and TSG101-PTAP inh -13%.
Screening CCN1C(=O)C(Cc2nc3ccccc3c(=O)n2-c2cccc(C)c2)c2ccccc21 (stereo not given) returned Anesthetic bind -13%.
For OC1C(Br)=Cc2ccccc21 (stereo not given) the results were BRCA1 expr act 11%.
O=C(Nc1nnc(S(=O)(=O)N2CCCC2)s1)c1ccccc1F was read as S-ASM inh -1%, BRCA1 expr act 20%, TSHR antag -103*, Anesthetic bind -10% and TSG101-PTAP inh -3%.
`O=C(Nc1c(Cl)cc([N+](=O)[O-])cc1Cl)c1cc(Cl)ccc1O` gave BRCA1 expr act -32%.
`COc1ccc2nc(NC(=S)NC(=O)c3ccco3)sc2c1` gave S-ASM inh 0%, BRCA1 expr act 5µM*, TSHR antag -12, Anesthetic bind -8% and TSG101-PTAP inh -3%.
`Cc1cccc(-c2noc(-c3ccoc3C)n2)c1` gave S-ASM inh -2%, BRCA1 expr act -7%, TSHR antag 1, Anesthetic bind -9% and TSG101-PTAP inh 0%.
Nc1nc(=S)[nH]c(N)c1N was read as BRCA1 expr act -8%.
`COC(=O)[C@@H]1CCCN1C(=O)CCc1nnc(CCC2CCCCC2)o1` gave S-ASM inh 1%, BRCA1 expr act 11µM*, TSHR antag -8, Anesthetic bind inconclusive and TSG101-PTAP inh -1%.
Screening C/C(=N\NC(=O)c1cccc(Br)c1)c1ccc(Br)cc1 returned S-ASM inh -1%, BRCA1 expr act 7%, TSHR antag 46, Anesthetic bind -16% and TSG101-PTAP inh 0%.
For c1ccc(CSc2nnc(NC3CCCCC3)s2)cc1 the results were BRCA1 expr act 3.5µM*.
COc1ccc(NC(=O)CCCc2ccccc2)cc1OC was read as S-ASM inh 3%, BRCA1 expr act 11µM*, TSHR antag -9, Anesthetic bind -12% and TSG101-PTAP inh -6%.
Screening Oc1ccc(/C=N/NC(=S)N/N=C/c2ccc(O)cc2)cc1 returned S-ASM inh -3%, BRCA1 expr act 8.9µM*, TSHR antag 39, Anesthetic bind -19% and TSG101-PTAP inh -7%.
For COc1cccc(-c2noc(-c3ccoc3C)n2)c1 the results were S-ASM inh -1%, BRCA1 expr act 2%, TSHR antag 3, Anesthetic bind -3% and TSG101-PTAP inh -2%.
Screening COc1cccc(OC)c1-c1cc(CCCc2cc(-c3c(OC)cccc3OC)nc3ccccc23)c2ccccc2n1 returned BRCA1 expr act -73%.
`CCOC(=O)c1cc(-c2ccc(N3CCOCC3)cc2)nn1-c1ccc(F)cc1F` gave S-ASM inh 28µM*, BRCA1 expr act -29%, TSHR antag -5, Anesthetic bind -16% and TSG101-PTAP inh -4%.
Screening CCc1cc(C(=O)/C=C/c2cc3c(cc2C)OCCO3)c(O)cc1O returned BRCA1 expr act 8%.
CSCC[C@H](NC(=O)[C@H](CC(C)C)N(C)C(=O)[C@@H]1CCCN1C(=O)[C@H](Cc1ccccc1)NC(=O)[C@H](Cc1ccccc1)NC(=O)CCC(C)N)C(=O)O (stereo not given in full) was read as Anesthetic bind -13%.
